In PubChem BioAssay AID743266 (National Center for Advancing Translational Sciences (NCATS), 2014):
In all, about 410,000 compounds went through this assay and about 310 (0.076%) were called active. Entries that show only a call come without a potency. About 2% were inconclusive and are not listed. Calls follow the shape of the dose curve; as a rule, active = well fitted activation curve with a large enough effect; inconclusive = small, poorly fitted or top-dose-only effect, or another doubt; inactive = no such curve, though single readings can be large or run the other way. Only a selection was taken, and actives are over-represented in it overall.

Biological target: Parathyroid hormone/parathyroid hormone-related peptide receptor (Homo sapiens) (UniProt Q03431)
Sequence (Q03431 whole entry, looked up): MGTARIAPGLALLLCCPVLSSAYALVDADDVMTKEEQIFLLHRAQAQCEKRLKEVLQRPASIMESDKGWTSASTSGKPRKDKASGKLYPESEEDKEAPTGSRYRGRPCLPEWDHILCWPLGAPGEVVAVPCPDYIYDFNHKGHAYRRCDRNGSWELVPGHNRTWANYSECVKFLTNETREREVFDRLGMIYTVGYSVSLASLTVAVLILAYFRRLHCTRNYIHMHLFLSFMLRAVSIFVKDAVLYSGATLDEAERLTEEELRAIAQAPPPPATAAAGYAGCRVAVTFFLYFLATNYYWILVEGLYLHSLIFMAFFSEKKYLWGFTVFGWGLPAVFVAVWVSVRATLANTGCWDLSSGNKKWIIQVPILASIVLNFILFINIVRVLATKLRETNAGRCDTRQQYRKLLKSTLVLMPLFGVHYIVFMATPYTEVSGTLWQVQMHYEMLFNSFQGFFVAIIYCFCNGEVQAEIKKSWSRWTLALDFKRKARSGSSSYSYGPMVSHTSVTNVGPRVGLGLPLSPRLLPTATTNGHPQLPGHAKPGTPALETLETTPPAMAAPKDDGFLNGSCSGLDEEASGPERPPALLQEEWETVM
Assay: qHTS for PTHR1 Agonists: Primary Screen; also: nearly all actives have a fitted effect of over 55% in size
Conditions: HEK293 GP2 PTHR1 cells, GloSensor cAMP luminescence, 1 h; series mostly up to 115 µM
Source text: The goal of the proposed studies is to discover new compounds that act as potent agonists on the parathyroid hormone receptor type-1 (PTHR1). The PTHR1 plays critical roles in maintaining blood calcium and phosphate levels, as well as in controlling bone remodeling. PTHR1 agonists could thus be useful for treating diseases such as hypoparathyroidism and osteoporosis. In the former disease, an agonist drug would help maintain normal blood calcium and phosphate levels under conditions of parathyroid hormone deficiency. In the latter disease, an agonist drug would stimulate new bone formation and thus reduce the risk of fracture, under conditions of bone fragility, as occurs in aging.
To that end, we performed a quantitative high-throughput screening (qHTS) of the Molecular Libraries Probe Centers Network (MLPCN) compound libraries at the NIH Chemical Genomics Center (NCGC) for the parathyroid hormone receptor type-1 (PTHR1) using a unique HEK-293-derived cell line (GP2) that expresses the PTHR1 and a glosensor cAMP reporter construct.
NIH Molecular Libraries Probe Production Centers Network [MLPCN]
NIH Chemical Genomics Center [NCGC]
Assay Submitter (PI): Thomas Gardella, Massachusetts General Hospital
4 microL are dispensed into a 1536-well micro plate to yield 3,000 cells/well. The plates are then incubated overnight, after which 4 microL of 0.5 mM of BIoTium Luciferin plus 0.5 mM IBMX are added. They are then incubated at 37 degree for one hour before 23 nL of compounds are added through pinning and then incubated at 37 degree again for another hour. After the plates are kept at room temperature for 15 min before they are read on the ViewLux to measure luminescence.
Potency is read from the fitted curve at half-maximal effect.

Row | SMILES | Potency
1 | COc1ccccc1C(=O)NCCn1cc(SCc2ccccc2Cl)c2ccccc21 | inactive
2 | CCc1ccc(CN(Cc2ccco2)C(=O)COc2ccc(Cl)c(C)c2)cc1 | inactive
3 | CCCCNC(=O)c1cc(-c2ccc(Cl)c(Cl)c2)on1 | inactive
4 | CC1CCN(S(=O)(=O)c2ccc3c(c2)N(CC(=O)NCCc2ccccc2)C(=O)CO3)CC1 | inactive
5 | Cc1cccc(C)c1-n1ncc(C(=O)NCCCN2CCCCC2)c1C1CCN(C(=O)OC(C)(C)C)CC1 | 14.1 µM (active)
6 | COc1cccc(CNC(=O)C2CCN(S(=O)(=O)c3ccc4c(ccn4C)c3)CC2)c1 | inactive
7 | CC(C)CN(Cc1c(O)ccc2c(=O)c(-c3ccccc3)coc12)CC(C)C | 35.5 µM (active)
8 | CCCn1c2ccccc2c2cnn(CC(=O)NCC3CCN(Cc4ccc(C)cc4)CC3)c(=O)c21 | inactive
9 | CCN(CC)c1ccc(NC(=O)Cn2nc3c(cc2=O)CCCC3)c(C)c1 | inactive
10 | COc1ccc(OC)c(-n2nnc(-c3nc(-c4cc(OC)c(OC)c(OC)c4)no3)c2C)c1 | inactive
11 | CC(=O)c1ccc(N2CCN(c3nc4c(S(=O)(=O)c5ccccc5)nnn4c4ccc(Cl)cc34)CC2)cc1 | inactive
12 | CCOc1ccccc1CNC(=O)Nc1cn(CC(C)C)c(=O)c2ccccc12 | inactive
13 | O=C(O)c1ccc(CSc2nc3cccnc3n2Cc2cccc(F)c2)cc1 | inactive
14 | Cc1cc(C)c(NC(=O)CSc2nc3nccnc3c(=O)n2CCc2c[nH]c3ccccc23)c(C)c1 | inactive
15 | Cc1ccc(C)c(NC(=O)CSC2=Nc3ccccc3N=C(c3ccc(F)cc3)C2)c1 | inactive
16 | Cc1ccc(NC(=O)CN2C(=O)CC(C)Sc3ccccc32)c(C)c1 (stereo unspecified) | inactive
17 | COC(=O)c1ccc(NC(=O)CCc2c(C)nc3c(c(C)nn3-c3ccc(C)cc3)c2C)cc1 | inactive
18 | Cc1ccc(CNC(=O)CCc2c(C)nc3nc(CNC(=O)OC(C)(C)C)nn3c2C)cc1 | inactive
19 | CCOc1ccccc1CNC(=O)c1ccc(-n2c(C)cc3c2CCC(C)C3)cc1 (stereo unspecified) | inactive
20 | Cc1nc2ccn(Cc3cccnc3)c(=O)c2cc1C(=O)N1CCN(c2ccccc2F)CC1 | inactive
21 | CC(C)Cn1c(C2CC(=O)N(c3ccccc3Cl)C2)nc2ccccc21 (stereo unspecified) | inactive
22 | CC(CCCc1ccccc1)NC(=O)c1nn(-c2ccc(Cl)cc2)nc1CO (stereo unspecified) | inactive
23 | CCN(CC)S(=O)(=O)c1ccc2c(c1)N(CC(=O)NCC(C)c1ccccc1)C(=O)CO2 (stereo unspecified) | inactive

Row | SMILES | Potency
24 | CCCN1CCN(CCCNC(=O)Cn2nc(CC)n3c(cc4occc43)c2=O)CC1 | inactive
25 | CCCC12CN3CC(CCC)(CN(C1)C3c1c[nH]c3ccc(OC)cc13)C2=O (stereo unspecified) | inactive
26 | CCOc1ccccc1N(CC)C(=O)Nc1cn(C)c(=O)c2ccccc12 | inactive
27 | CCOC(=O)c1c(NC(=O)Cc2coc3ccc(CC)cc23)sc2c1CCC2 | inactive
28 | CC1CCCN(c2cc3c(cc2F)c(=O)c(S(=O)(=O)c2cccc(Cl)c2)cn3Cc2ccccc2)C1 (stereo unspecified) | inactive
29 | COc1cc(Cl)c(NC(=O)C(NS(=O)(=O)c2cccs2)C(C)C)c(OC)c1 (stereo unspecified) | inactive
30 | O=C(Nc1ccc2nc(SCC(=O)N3CCc4ccccc43)sc2c1)c1ccccc1F | inactive
31 | Cc1cc(OCC(=O)Nc2ncn[nH]2)c(C)c(C)c1Br | inactive
32 | CCC(C)c1ccc2oc(-c3ccc(NC(=O)c4cc5ccccc5o4)cc3)nc2c1 (stereo unspecified) | inactive
33 | CCCS(=O)(=O)N1CCC(n2c(C(F)(F)F)nc3cccnc32)CC1 | inactive
34 | COC(=O)c1ccccc1NC(=O)c1ccc2c(=O)n3c(nc2c1)CCCCC3 | inactive
35 | O=c1c2cccnc2n(Cc2cccc(F)c2)c(=O)n1Cc1ccccc1Cl | inactive
36 | COc1cc(NC(=O)c2nc3ccccc3nc2C)cc(OC)c1OC | inactive
37 | CC(=O)c1ccc(NC(=O)C2CCN(S(=O)(=O)c3c(C)noc3/C=C/c3ccc(C)cc3)CC2)cc1 | inactive
38 | CCOc1ccc(CNC(=O)C2CCCN(S(=O)(=O)N(CC)c3ccc(OCC)cc3)C2)cc1 (stereo unspecified) | inactive
39 | COc1ccc(Cn2ccnc2SCC(=O)Nc2ccc3c(c2)OCO3)cc1 | inactive
40 | COc1ccccc1CNc1ccc(-c2nc(-c3ccccc3C)no2)cc1[N+](=O)[O-] | inactive
41 | Cc1ccc(NC(=O)CSc2nc3c(c(=O)[nH]2)CN(Cc2ccc4c(c2)OCO4)CC3)cc1C | inactive
42 | CCn1c(=O)c2cc(C(=O)NCCc3ccc(Cl)cc3)sc2c2ccccc21 | inactive
43 | COc1ccccc1NC(=O)Cn1cnc2ccc(S(=O)(=O)N3CCC(C)CC3)cc2c1=O | inactive
44 | Cc1ccc(C)c(N2CCN(C(=O)CN3C(=O)COc4ccc(S(=O)(=O)N5CCCCCC5)cc43)CC2)c1 | inactive
45 | COC(=O)c1cc2occc2n1Cc1nc(-c2ccc(C)cc2)oc1C | inactive
46 | COc1ccccc1C(=O)OCc1cc(=O)n2nc(-c3cccs3)sc2n1 | inactive

Row | SMILES | Potency
47 | Cc1oc2ccc(O)c(CN3CCCCC3)c2c1C(=O)Nc1cccc(C(F)(F)F)c1 | inactive
48 | CN(C)Cc1c(O)ccc2c(=O)c(-c3ccccc3Cl)coc12 | inactive
49 | Cc1oc2ccc(O)c(CN3CCOCC3)c2c1C(=O)Nc1cccc(Cl)c1C | inactive
50 | Cc1ccc(C(=O)Nc2cc3c(cc2N2CCCC2)n(C)c(=O)c(=O)n3C)cc1 | inactive
51 | CCc1nn(CC(=O)N2CCN(c3ccc(Cl)cc3)CC2)c(=O)c2cc3occc3n12 | inactive
52 | c1ccc(CSc2ncnc3c2sc2nc(N4CCOCC4)c4c(c23)CCCC4)cc1 | inactive
53 | Cc1ccc(C)c(N2CCN(c3ccc4cc(S(=O)(=O)N5CCC(C)CC5)ccc4n3)CC2)c1 | inactive
54 | COc1ccc(CNc2nc(-c3ccc(Cl)cc3)cc(C(F)(F)F)n2)cc1 | inactive
55 | CCOc1ccc(-c2cc(C)n3nc(C(=O)Nc4ccc(C)c(C)c4)cc3n2)cc1 | inactive
56 | Cn1c(=O)c(C(=O)O)nn(-c2ccccc2)c1=O | inactive
57 | CC(C)(C)c1ccc(C(=O)NCC(c2ccco2)S(=O)(=O)c2ccc(F)cc2)cc1 (stereo unspecified) | inactive
58 | CCOc1cc(CNC(=O)c2sc3ncnc(N(C)C4CCCCC4)c3c2C)ccc1OC | inactive
59 | CCCCC12CN3CC(C)(CN(C1)C3c1ccc(O)c(OC)c1)C2=O (stereo unspecified) | inactive
60 | CCN(CC)S(=O)(=O)c1ccc2c(c1)nc(CN(C)C(=O)Nc1ccc(Cl)cc1)n2C | inactive
61 | CCN(CC)S(=O)(=O)c1ccc2c(c1)N(CC(=O)NCc1ccccc1)C(=O)CS2 | inactive
62 | Cc1ccccc1CSc1nc2c([nH]c3ccccc32)c(=O)n1C | inactive
63 | COc1ccc(C2c3c(oc4ccccc4c3=O)C(=O)N2Cc2ccc3c(c2)OCO3)cc1 (stereo unspecified) | inactive
64 | Cc1ccc(CNC(=O)CCC(=O)N2Cc3ccccc3Oc3ncccc32)cc1 | inactive
65 | Cc1cc(C)c(NC(=O)CCc2c(C)nc3c(c(C)nn3C(C)(C)C)c2C)c(C)c1 | inactive
66 | COc1ccc(NC(=O)CSC2=Nc3ccccc3C3=NC(CC(=O)NCc4ccccc4OC)C(=O)N23)cc1Cl (stereo unspecified) | inactive
67 | Cc1ccc(CCNC(=O)C2CCN(c3nnc(-n4cccc4CNc4ccc(C)cc4)s3)CC2)cc1 | inactive
68 | COc1cccc(CNC(=O)CCC(=O)N2CC3CCCN3c3ccccc32)c1 (stereo unspecified) | inactive
69 | COc1ccc(-c2noc(CCC(=O)N(C)c3ccccc3C)n2)cc1 | inactive

Row | SMILES | Potency
70 | Cc1ccc(CN2COc3cc(C)c4c(oc(=O)c5ccccc54)c3C2)cc1 | inactive
71 | CCc1cccc(C)c1NS(=O)(=O)c1ccc(-c2cc(C)no2)s1 | inactive
72 | Cc1cc(C)cc(NC(=O)Cn2nc(N3CCN(c4ccccc4)CC3)ccc2=O)c1 | inactive
73 | Cc1ccc(OCC(=O)Nc2ccc(Cl)c(-c3nc4ccccc4[nH]3)c2)cc1C | inactive
74 | Cc1cc(C)cc(NS(=O)(=O)c2ccc(-c3cc(C)no3)s2)c1 | inactive
75 | Cc1ccc(Cc2cnc(N)s2)o1 | 3.55 µM (active)
76 | Cc1ccccc1-c1nc2scc(CCNC(=O)C(=O)Nc3ccc(F)cc3F)n2n1 | inactive
77 | CN1C(=O)c2ccccc2Sc2ccc(NC(=O)Cc3ccc(Cl)cc3)cc21 | inactive
78 | Cc1ccccc1OCCSc1nc2ccc(NC(=O)c3ccco3)cc2s1 | inactive
79 | COc1ccccc1NC(=O)C(=O)c1cc(C)n(-c2ccccc2F)c1C | inactive
80 | Cc1oc2ncnc(N3CCCCC3)c2c1C(=O)N1CCN(c2cccc(Cl)c2)CC1 | inactive
81 | CCOC(=O)c1c(S(=O)(=O)N2CCCC(C(=O)NCc3ccc(F)cc3)C2)c(C)n(CC)c1C (stereo unspecified) | inactive
82 | O=S(=O)(NCCS(=O)(=O)N1CCN(c2ccccc2)CC1)c1ccc(Cl)cc1 | inactive
83 | Cn1c(=O)sc2cc(NS(=O)(=O)c3ccc(C(C)(C)C)cc3)ccc21 | inactive
84 | O=C(CSc1nccn1C1CCCC1)Nc1cc(C(F)(F)F)ccc1Cl | inactive
85 | COc1ccc(CCNC(=O)c2nn(C)c3c2CSc2ccccc2-3)cc1OC | inactive
86 | Cc1cc(C)cc(NC(=O)CCCc2nc(-c3ccccc3Cl)no2)c1 | inactive
87 | CCC(=O)N1CCc2cc(S(=O)(=O)NC(Cc3ccccc3)C(=O)NCc3ccccc3)ccc21 (stereo unspecified) | inactive
88 | NS(=O)(=O)c1ccc(CCNC(=O)CCCn2c(SCC(=O)N3CCCC3)nc3ccsc3c2=O)cc1 | 21.6 µM (active)
89 | COC(=O)c1c(NC(=O)c2cc(=O)c3c(C)cc(C)cc3o2)sc2c1CCCC2 | inactive
90 | Cc1ccccc1-c1nc(SCC(=O)N(C)c2ccccc2)c2c(=O)n(C)c(=O)n(C)c2n1 | inactive
91 | CCCc1nn2c(=O)cc(COC(=O)c3ccc(NC(=O)COc4ccc(F)cc4)cc3)nc2s1 | inactive
92 | Cc1ccc(Cn2c(C)c3cnn(CC(=O)NCc4ccccc4)c(=O)c3c2C)cc1 | inactive

Row | SMILES | Potency
93 | CCOC(=O)C1CCN(c2nc3c(S(=O)(=O)c4ccc(CC)cc4)nnn3c3ccc(Cl)cc23)CC1 | inactive
94 | CCOc1cc(C2C(C(=O)Nc3ccc(OC)cc3)=C(C)Nc3nc(SC)nn32)ccc1O (stereo unspecified) | inactive
95 | COc1ccc(CNc2nc(-c3ccc(Cl)cc3)nn2C(=O)c2ccccc2)cc1 | inactive
96 | COc1cccc(-c2n[nH]c3c2C(c2cccc(O)c2)N(C)C3=O)c1 (stereo unspecified) | inactive
97 | O=C(CSc1nccn1Cc1ccc(F)cc1)NCc1ccccc1 | inactive
98 | Cc1ccc(C(=O)Nc2c(C(=O)NC(C)(C)C)oc3ccccc23)cc1 | inactive
99 | COC(=O)c1ccccc1NC(=O)c1ccc(COc2ccccc2Cl)o1 | inactive
100 | Cc1cccc(-c2nc(SCC(=O)Nc3cc(C)on3)c3c(=O)n(C)c(=O)n(C)c3n2)c1 | inactive
101 | O=C(NCCc1ccccc1)C(=O)NCC(c1ccco1)S(=O)(=O)c1ccccc1 (stereo unspecified) | inactive
102 | CCCCn1c(SCC(=O)N2CCCC2=O)nc2cc(S(N)(=O)=O)ccc21 | inactive
103 | CCOC(=O)c1ccccc1NC(=O)c1sc2nc(-c3ccc(F)cc3)cn2c1C | inactive
104 | CCOc1ccc(N(Cc2ccccc2)C(=O)c2nc(S(C)(=O)=O)ncc2Cl)cc1 | inactive
105 | Cc1cc(C)cc(NC(=O)CSc2nc(=O)n(CCN3CCOCC3)c3c2CCC3)c1 | inactive
106 | Cc1ccc(C)c(N2CCN(S(=O)(=O)c3ccc4c(c3)C(C(C)C)C(=O)N4)CC2)c1 (stereo unspecified) | inactive
107 | COc1ccccc1CNC(=O)CS(=O)(=O)c1cccc2nsnc12 | inactive
108 | CN1CCN(C(CNC(=O)c2ccccc2F)c2ccc3c(c2)OCO3)CC1 (stereo unspecified) | inactive
109 | O=C(NCCCO)c1nn(-c2ccc(Cl)cc2)nc1CO | inactive
110 | Cc1ccc(-c2cnc(NCc3ccc(C(C)C)cc3)n2C)cc1 | inactive
111 | COc1ccc(OC)c(CNC(=O)CN2C(=O)CCn3nc(-c4cn(C)c5ccccc45)cc32)c1 | inactive
